Screens (PubChem)
TrxR1 substrate: rat thioredoxin reductase 1 substrate activity; purified TrxR1 substrate turnover, NADPH consumption readout; Potency, µM (top dose mostly 114 µM); 0.01% of 390,000 active; AID 588456; note: nearly all actives have a fitted effect of over 50% in size
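Rat TrxR1, dispensed at 90 nM, was prereduced with 400 uM NADPH (final) for 5 min at ~22 deg C, then incubated with compound 15 min before 400 uM selenite. A first-read NADPH fluorescence drop versus no-compound background flagged substrates.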
rTrxR1 inhibitor: inhibitors of rat thioredoxin reductase 1. Potency, µM (series often up to 114 µM), usual class: inhibitors. recombinant rTrxR1, NADPH fluorescence consumption, selenite substrate. 1% of 390,000 active. O89049; note: nearly all actives have a fitted effect of over 65% in size
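Rat TrxR1 (90 nM in the dispensed reagent) was pre-reduced with 400 uM NADPH for 5 min at room temperature, then incubated with compound for 15 min. After 400 uM selenite was added, NADPH fluorescence (Ex 340/Em 450 nm) was followed for 8 min.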
Sfp PPTase inh: blocks B. subtilis Sfp PPTase activity. Biochemical Sfp PPTase activity, qHTS. Potency, µM, actives largely listed as inhibitors. 3.5% of 310,000 active. AID 1490;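 note: the enzyme is Sfp with the accession as filed and its product quenches rhodamine fluorescence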
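Reaction rates are the 30-min fluorescence difference (ex 525, em 598 nm) in wells containing 15 nM Sfp, 5 uM rhodamine-CoA and 12.5 uM BHQ-2-YbbR at pH 7.6 with 10 mM MgCl2.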
IDH1 R132H inh: blocks human mutant IDH1 R132H enzyme | O75874 | IDH1-R132H enzyme, NADPH consumption, diaphorase/resazurin fluorescence | Potency, µM (series often up to 76.6 µM), hits mostly inhibitors | 0.093% of 390,000 active | AID 602179; note: nearly all actives have a fitted effect of over 65% in size
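IDH1-R132H (0.5 ug/mL dispensed) in pH 7.5 Tris buffer was preincubated 30 min with compound, then given a substrate mix of 0.016 mM NADPH and 2 mM alpha-KG for 80 min at room temperature; remaining NADPH was read by diaphorase/resazurin fluorescence.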
PLK1 PBD block: blocks phosphopeptide binding to human PLK1 polo-box domain; P53350; Plk1 PBD binding of FITC phosphopeptide, fluorescence polarization; Potency, µM, actives largely listed as inhibitors; 2.8% of 360,000 active; AID 720504; note: series mostly up to about 57 µM; nearly all actives have a fitted effect of over 65% in size
VDR inhibitor: vitamin D3 receptor (human) inhibition; P11473; VDR-SRC2-3 peptide fluorescence polarization, 2 h; Potency, µM, usual class: inhibitors; 0.93% of 400,000 active
Target sequence (P11473 whole entry, looked up): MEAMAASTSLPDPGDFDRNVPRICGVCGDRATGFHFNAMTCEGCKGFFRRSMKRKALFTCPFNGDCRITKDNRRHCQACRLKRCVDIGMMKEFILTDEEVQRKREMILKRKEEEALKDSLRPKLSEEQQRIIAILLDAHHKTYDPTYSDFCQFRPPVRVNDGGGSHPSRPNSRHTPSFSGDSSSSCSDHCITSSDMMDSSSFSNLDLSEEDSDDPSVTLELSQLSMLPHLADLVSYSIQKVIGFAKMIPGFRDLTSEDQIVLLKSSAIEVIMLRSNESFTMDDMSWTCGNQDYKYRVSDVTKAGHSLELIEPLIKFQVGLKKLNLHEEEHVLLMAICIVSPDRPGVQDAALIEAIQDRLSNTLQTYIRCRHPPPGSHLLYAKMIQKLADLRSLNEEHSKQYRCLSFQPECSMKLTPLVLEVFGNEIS
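Compounds are added to VDR with labelled SRC2-3 coactivator peptide and held 2 h at room temperature. Inhibition of the VDR–peptide interaction is then read as a change in fluorescence polarization.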
Hits are given with their value; . = inactive; ? = inconclusive; / = not tested or not shown; [ ] = dose if it differs, or a comment. In the library only some 5.2% were active in any assay of this set; here they are far more common. Calls come from the whole dose curve; as a rule, active = well fitted curve in the direction sought with a large enough effect; inconclusive = small, poorly fitted or top-dose-only effect, or another doubt; inactive = no such curve, though single readings can be large; an effect the other way counts as inactive or inconclusive.

SMILES	TrxR1 substrate	rTrxR1 inhibitor	Sfp PPTase inh	IDH1 R132H inh	PLK1 PBD block	VDR inhibitor
Cc1cc(C)cc(C(=O)NCCCc2ccccc2)c1	.	.	.	.	.	.
Cc1ccc(NC2Sc3ccccc3NC2=O)cc1 (stereo not drawn)	.	?	8.9µM	.	9.5µM	11µM
COc1cccc(C(O)c2ncc(-c3ccccc3Cl)[nH]2)c1 (stereo not drawn)	/	/	/	/	.	/
O=C(O)CCCC(=O)Nc1ccccc1SCCS(=O)(=O)c1ccc(Cl)cc1	.	.	56µM	.	.	.
CCCCn1c(NCc2ccccn2)nc2ccccc21	.	.	56.2µM	.	.	.
Cc1ccc(/C=C2\SC(=S)N(C3CCS(=O)(=O)C3)C2=O)o1 (stereo not drawn)	.	15.8µM	50.1µM	.	18.9µM	.
C(=N\Nc1nc2ccccc2[nH]1)/c1ccc2c(c1)OCCO2	.	.	25.1µM	.	.	.
COc1ccc(CNCCNC(=O)c2nonc2N)cc1OC	.	.	.	.	.	.
O=C(/C=C/c1cccs1)Nc1nc(-c2ccccc2)cs1	.	.	.	.	.	.
O=S(=O)(c1ccc(F)cc1)N1CCN(CC2CC3C=CC2C3)CC1 (stereo not drawn)	.[0.0914 µM]	.[0.0914 µM]	.	.	.	?
Cc1cccc(OCC(=O)NCc2ccc3c(c2)CCN3C(=O)c2ccc(Cl)cc2)c1	.	.	/	.	/	.
COc1ccc(-n2cc(-c3ccc(OC)c(OC)c3)[nH]c2=S)cc1	.	?	44.7µM	.	23.8µM	.
O=C1NC(=O)C2(N1)C(=O)c1cccc3cccc2c13 (stereo not drawn)	/	/	/	.	11µM	/
CCCC1=NN2C(=N)/C(=C\c3ccc(SCc4ccco4)o3)C(=O)N=C2S1	.	?	56µM	.	24µM	.
COc1ccc(C)cc1NC(=O)c1c(C(=O)Nc2cccc(C)c2C)sc2nc(C)cc(=O)n12	.	.	/	.	/	.
CCOc1ccc(C2/C(=C(\O)c3ccc4c(c3)OCCO4)C(=O)C(=O)N2CCCN2CCOCC2)cc1OC (stereo not drawn)	.	50µM	.	.	.	.
O=C(NC(=S)Nc1ccccc1)c1ccc(Br)o1	.	.	.	.	.	?
CCCSc1nc(O)c(C(c2ccc(OC)c(O)c2)c2c(O)nc(SCCC)n(C)c2=O)c(=O)n1C	.	11.2µM	?	.	9.47µM	35.5µM
COc1ccc(-n2c(=S)[nH]c3ccccc32)cc1	.	.	44.7µM	.	?	.
Cc1ccc(S(=O)(=O)N2CCN(c3nc(CN4CCCC4)nc4sc(C)c(C)c34)CC2)cc1	.	.	/	.	.	.
C[C@@H]1CN([C@@H](C)CO)C(=O)CCCn2nncc2CO[C@H]1CN(C)C(=O)Nc1ccc2c(c1)OCO2	/	/	/	.	.	/
Nc1c(S(=O)(=O)c2ccccc2)c2nc3ccccc3nc2n1Cc1ccco1	.	?	20µM	.	.	.
COc1ccc(/C=N/N(Cc2ccccc2)c2ccccc2)cc1O	.	.	.	.	17µM	?
CCCn1c(=O)c(C(=O)NCc2ccccc2)c(O)c2ccccc21	.	.	.	.	11.9µM	?
Cc1ccc(C)c2c1[nH]c1ccccc12	.	.	.	.	.	.
SMILES	TrxR1 substrate	rTrxR1 inhibitor	Sfp PPTase inh	IDH1 R132H inh	PLK1 PBD block	VDR inhibitor
CC1(C)CC(=O)C2=C(C1)O[C@@]1(CCCCN3C(=O)c4ccccc4C3=O)Cc3cc(C#N)ccc3C2O1	/	/	.	/	/	/
CC[C@H](C)[C@H](NC(=O)[C@H](CCC(=O)O)NC(=O)[C@H](CO)NC(=O)[C@@H](NC(=O)[C@@H](N)CO)C(C)C)C(=O)N[C@@H](CCC(N)=O)C(=O)N[C@@H](CC(C)C)C(=O)N[C@@H](CCSC)C(=O)N[C@@H](Cc1cnc[nH]1)C(=O)N[C@@H](CC(N)=O)C(=O)N[C@@H](CC(C)C)C(=O)NCC(=O)N[C@@H](CCCCN)C(=O)N[C@@H](Cc1cnc[nH]1)C(=O)N[C@@H](CC(C)C)C(=O)N[C@@H](CC(N)=O)C(=O)N[C@@H](CO)C(=O)N[C@@H](CCSC)C(=O)N[C@@H](CCC(=O)O)C(=O)N[C@@H](CCCNC(=N)N)C(=O)N[C@H](C(=O)N[C@@H](CCC(=O)O)C(=O)N[C@@H](Cc1c[nH]c2ccccc12)C(=O)N[C@@H](CC(C)C)C(=O)N[C@@H](CCCNC(=N)N)C(=O)N[C@@H](CCCCN)C(=O)N[C@@H](CCCCN)C(=O)N[C@@H](CC(C)C)C(=O)N[C@@H](CCC(N)=O)C(=O)N[C@@H](CC(=O)O)C(=O)N[C@H](C(=O)N[C@@H](Cc1cnc[nH]1)C(=O)N[C@@H](CC(N)=O)C(=O)N[C@@H](Cc1ccccc1)C(=O)N[C@H](C(=O)N[C@@H](C)C(=O)N[C@@H](CC(C)C)C(=O)NCC(=O)O)C(C)C)C(C)C)C(C)C	/	/	?	/	/	.
COc1cccc(C(O)c2nc(-c3ccccc3)cs2)c1 (stereo not drawn)	/	/	/	/	.	/
COc1ccc(C(c2c(N)[nH]c(=S)[nH]c2=O)c2c(N)[nH]c(=S)[nH]c2=O)cc1	.	?	79.4µM	.	.	.
Cc1cc(C)nc(Sc2ccc([N+](=O)[O-])cc2[N+](=O)[O-])n1	.	10µM	.	.	.	.
Fc1ccc(C2=Nn3c(nnc3-c3ccco3)SC2)cc1	.	.	?	.	.	.
CCCc1nc2ccccc2c(NC(=O)CN(CC)CC)c1CC	.	.	56.2µM	.	.	.
CCCN(CCC)CC(O)CN(c1ccccc1)S(=O)(=O)c1ccc(C)cc1 (stereo not drawn)	.	.	.	.	.	.
CC(C)N(CC#CCC(O)(c1ccccc1)c1ccccc1)CCO	.	.	45µM	.	.	.
CN(C)c1ccc(S(=O)(=O)NCC(=O)NCc2ccccc2)cc1[N+](=O)[O-]	.	.	.	.	11.9µM	?
COC(=O)c1sccc1NC(=S)N1CCC(C(N)=O)CC1	.	.	79µM	.	.	.
c1ccc(N2CCN(c3nc(-c4ccccn4)nc4ccccc34)CC2)cc1	.	?	.	.	11µM	.
Cc1ccc(N(CC(O)COCc2ccco2)S(=O)(=O)c2ccc(C)cc2)cc1 (stereo not drawn)	.	7.1µM	?	.	.	?
CC(C)CCNC(=O)c1cccc(C(=O)NCCC(C)C)c1	.	.	.	.	24µM	.
O=C1/C(=C/c2ccncc2)SC(=S)N1C1CCS(=O)(=O)C1 (stereo not drawn)	.	?	50.1µM	.	?	.
COc1ccc(CCC(=O)O)cc1	.	.	/	/	/	/
CCS(=O)(=O)N1CCCC(C(=O)NCCOC)C1 (stereo not drawn)	.	.	/	.	/	.
Cc1ccccc1OCC(=O)NNC(=S)NC(=O)c1ccccc1[N+](=O)[O-]	.	.	.	.	.	.
COc1cccc(C(=O)NC(=NCCc2c[nH]c3ccc(OC)cc23)Nc2nc(C)cc(C)n2)c1	.	.	/	.	/	.
O=C(CN1CCN(Cc2ccc3c(c2)OCO3)CC1)Nc1ccc2c(c1)OCO2	.	.	.	.	.	.
CCCCCCCCCCCCCCCCCC(=O)OCC(C)O (stereo not drawn)	/	/	.	/	/	.
Cc1cccc(CSc2nc3c(c(-c4cccs4)c2C#N)CN(C)CC3)c1	.	?	.	.	.	?
O=C(/N=C1\NC(=O)C(F)(C(F)(F)F)S1)NC1CCCCC1 (stereo not drawn)	.	25.1µM	12.6µM	.	13.4µM	50.1µM
O=C(Nc1ccc(C(=O)Nc2ccc(C(=O)Nc3ccc(S(=O)(=O)O)c4cc(S(=O)(=O)O)cc(S(=O)(=O)O)c34)cc2)cc1)Nc1ccc(C(=O)Nc2ccc(C(=O)Nc3ccc(S(=O)(=O)O)c4cc(S(=O)(=O)O)cc(S(=O)(=O)O)c34)cc2)cc1	/	/	?	/	/	5.62µM
COc1ccc(-c2csc(NC3=NCCCCC3)n2)cc1	.	.	.	.	.	.
O=[N+]([O-])c1ccc(-n2nnnc2-c2ccccc2)c([N+](=O)[O-])c1	.	?	.	.	.	.
